The antibiotic and cytotoxicity screens of Wong et al. (2023)
About 500 (1.3%) of roughly 39,000 compounds were called active. Shown is part of a subset that was picked to be rich in actives.

These compounds were tested on S. aureus RN4220 (assay: growth inhibition call (relative growth <= 0.2)). Conditions: 50 µM.

SMILES | growth inhibition call
COc1ccc(NC(=O)Nc2ccc3c(c2)C(=O)N([C@H](C)CO)C[C@H](C)[C@H](CN(C)C(=O)C2CCCCC2)OCCCC[C@H](C)O3)cc1 | inactive
COC(=O)c1c(C)cc(OC(=O)c2c(C)cc(O)c(C=O)c2O)c(C)c1O | inactive
O=C(NC1CC1)[C@@H]1c2ccccc2C(=O)N(Cc2cc(F)cc(C(F)(F)F)c2)[C@H]1c1ccc(CO)cc1 | inactive
Nc1ccc(Sc2ccc3ccccc3c2Cl)c(Cl)c1 | active
COc1cccc(NC(=O)N[C@@H]2CC[C@@H](CC(=O)N3CCN(C)CC3)O[C@@H]2CO)c1 | inactive
C[C@H](CO)N1C[C@H](C)[C@@H](CN(C)C(=O)C2CCOCC2)Oc2ncc(C#Cc3ccccc3F)cc2C1=O | inactive
Cc1noc(C)c1NC(=O)Nc1ccc2c(c1)CC(=O)N([C@H](C)CO)C[C@H](C)[C@H](CN(C)C(=O)Nc1ccc(C(F)(F)F)cc1)O2 | inactive
C[C@H]1CN([C@@H](C)CO)C(=O)c2ccccc2-c2ccccc2CO[C@H]1CN(C)Cc1ccccc1C(F)(F)F | inactive
C[C@@H]1CN([C@H](C)CO)C(=O)c2cc(NC(=O)C3CCCCC3)ccc2O[C@@H](C)CCCCO[C@H]1CN(C)C(=O)Nc1ccc(F)cc1 | inactive
COC(=O)c1cccnc1 | inactive
Cc1cc(C(=O)Nc2cccc3c2O[C@H](CN(C)C(=O)Nc2ccc4c(c2)OCO4)[C@H](C)CN([C@H](C)CO)C3=O)n(C)n1 | inactive
NC(CO)C(=O)O (centres undefined) | inactive
COc1cccc2c1C(=O)c1c(O)c3c(c(O)c1C2=O)C[C@](O)(C(C)=O)C[C@H]3O[C@H]1C[C@@H](N)[C@@H](O)[C@@H](C)O1 | active
CO[C@@H]1CN(C)C(=O)c2ccc(NS(=O)(=O)c3ccccc3)cc2OC[C@@H](C)N(C(=O)NC(C)C)C[C@H]1C | inactive
CN(C)[C@@H]1C(=O)[C@@H](C(N)=O)C(=O)[C@@]2(O)C(=O)[C@@H]3C(=O)c4c(O)c(NC(=O)CN5CCCC5)cc(F)c4C[C@H]3C[C@@H]12 | active
COC(=O)[C@H]1c2cc3c(c(O)c2[C@@H](O[C@@H]2O[C@H](C)[C@H](OC)[C@](C)(OC)[C@@H]2OC)C[C@@]1(C)O)C(=O)c1c(O)cc2c(c1C3=O)O[C@H]1O[C@@]2(C)[C@@H](O)[C@H](N(C)C)[C@@H]1O | active
O=C(C[C@@H]1CC[C@@H]2[C@H](COC[C@H](O)CN2C(=O)Nc2ccc(Cl)c(Cl)c2)O1)NCc1ccncc1 | inactive
C[C@@H]1[C@@H](c2ccccc2)OC(=O)[C@@H]2[C@H]3C(=O)N([C@@H](C)CO)[C@@H]4C(=O)N(Cc5ccccc5)CC=C[C@]34O[C@@H]2/C=C/CCC(=O)N1C | inactive
NC[C@H]1O[C@H](O[C@H]2[C@@H](O[C@@H]3O[C@H](CO)[C@@H](O)[C@H]3O)[C@@H](O)[C@H](N)C[C@@H]2N)[C@H](N)[C@@H](O)[C@@H]1O | inactive
COc1ccc(S(=O)(=O)N(C)C[C@@H]2Oc3c(NC(=O)NC(C)C)cccc3C(=O)N([C@H](C)CO)C[C@H]2C)cc1 | inactive

SMILES | growth inhibition call
CC(C)c1ccccc1Cc1cc(C(=O)Nc2ccc(S(=O)(=O)c3ccccc3C(C)(C)C)cc2)c(O)c(O)c1O | inactive
Cc1noc(C)c1S(=O)(=O)Nc1ccc2c(c1)CC(=O)N([C@@H](C)CO)C[C@H](C)[C@H](CN(C)S(=O)(=O)c1ccccc1)O2 | inactive
C[C@@H]1CN([C@@H](C)CO)C(=O)c2cccc(NC(=O)Nc3ccc(F)cc3)c2O[C@H]1CN(C)C(=O)Nc1ccc(C(F)(F)F)cc1 | inactive
O=C(NCc1ccc(Oc2ccccc2)cc1)c1nc(-c2cc(Br)c(O)c(Br)c2)no1 | active
COC(=O)c1c(C)c2c(c(C)c1OC)OC(=O)c1c(C)c(Cl)c(OC)c(Cl)c1O2 | inactive
C[C@H](CO)N1C[C@H](C)[C@@H](CN(C)C(=O)Nc2cccc3ccccc23)Oc2ccc(NC(=O)Cn3cnnn3)cc2CC1=O | inactive
CNS(=O)(=O)c1ccc(Cl)c(C(N)=O)c1 | inactive
NCC1OC(OC2C(N)CC(N)C(O)C2OC2OC(CO)C(O)C2O)C(N)C(O)C1O.O=S(=O)(O)O (centres undefined) | inactive
C[C@H]1CN([C@@H](C)CO)C(=O)c2cc(NC(=O)CCN3CCOCC3)ccc2O[C@H]1CN(C)CC1CCCCC1 | inactive
O=C(C[C@H]1CC[C@H]2[C@@H](COC[C@H](O)CN2C(=O)Nc2ccc(Cl)cc2)O1)NC1Cc2ccccc2C1 | active
COc1ccc(CN(C)C[C@H]2OCCCC[C@@H](C)Oc3ccc(NC(=O)Nc4ccc5c(c4)OCO5)cc3C(=O)N([C@H](C)CO)C[C@H]2C)cc1 | inactive
Cc1noc(C)c1NC(=O)Nc1ccc2c(c1)C(=O)N([C@@H](C)CO)C[C@@H](C)[C@H](CN(C)Cc1ccc(C(F)(F)F)cc1)OCCCC[C@H](C)O2 | inactive
C[C@@H]1CN([C@@H](C)CO)S(=O)(=O)c2ccc(C#CCN(C)C)cc2O[C@H]1CN(C)Cc1cccnc1 | inactive
CN(C)c1ncnc2c1ncn2[C@H]1O[C@@H](CO)[C@@H](N)[C@@H]1O | inactive
O=C(C[C@H]1CC[C@@H]2[C@H](COC[C@H](O)CN2C(=O)Nc2ccc(C(F)(F)F)cc2)O1)NCCc1ccncc1 | active
CC(C)NC(=O)N(C)C[C@H]1Oc2ccc(NC(=O)NC3CCCCC3)cc2C(=O)N([C@H](C)CO)C[C@@H]1C | inactive
Cc1ccc(S(=O)(=O)N(C)C[C@@H]2OCCCC[C@H](C)Oc3ccc(NC(=O)C4CCCCC4)cc3C(=O)N([C@@H](C)CO)C[C@@H]2C)cc1 | inactive
N[C@H]1CCN(c2nc3c(cc2F)c(=O)c(C(=O)O)cn3-c2ccc(F)cc2F)C1 | active
COc1cc(N2CCC(N(C)C)CC2)ccc1Nc1ncc(Cl)c(Nc2ccccc2P(C)(C)=O)n1 | inactive
Cc1noc(C)c1NC(=O)N(C)C[C@@H]1OCCCC[C@@H](C)Oc2ccc(NC(=O)CCC(F)(F)F)cc2C(=O)N([C@H](C)CO)C[C@@H]1C | inactive

SMILES | growth inhibition call
C[C@@H]1CCCCO[C@@H](CN(C)S(=O)(=O)c2ccc(F)cc2)[C@@H](C)CN([C@@H](C)CO)C(=O)c2cc(NC(=O)Cc3ccccc3)ccc2O1 | inactive
COc1c(C)cc(-c2cc3c(c(CCc4ccccc4)n2)[Si](C(C)C)(C(C)C)O[C@H]3c2ccccc2)cc1C | active
CC1CN(c2c(F)c(N)c3c(=O)c(C(=O)O)cn(C4CC4)c3c2F)CC(C)N1 (centres undefined) | inactive
C[C@H]1CN([C@@H](C)CO)C(=O)c2cc(NC(=O)Nc3ccc(C(F)(F)F)cc3)ccc2O[C@@H]1CN(C)C(=O)Nc1ccc2c(c1)OCO2 | inactive
C[C@@H]1CN([C@H](C)CO)S(=O)(=O)c2ccc(C#Cc3ccccc3)cc2O[C@H]1CN(C)C(=O)CN(C)C | inactive
CC(C)(C)[S@@](=O)N1Cc2cc(C(=O)N[C@@H]3CCN(Cc4ccccc4)C3)nc(-c3cccc(-c4ccncc4)c3)c2[C@H]1CCO | inactive
C[C@H](CO)N1C[C@H](C)[C@H](CN(C)Cc2ccc(C(=O)Nc3ccccc3N)cc2)Oc2c(NC(=O)Nc3cccc4ccccc34)cccc2C1=O | inactive
C[C@H]1CN([C@@H](C)CO)C(=O)c2cc(NC(=O)CCCN(C)C)ccc2O[C@H]1CN(C)Cc1ccc(C(=O)O)cc1 | inactive
CC(C)NC(=O)N(C)C[C@@H]1Oc2c(NS(=O)(=O)c3ccccc3)cccc2C(=O)N([C@@H](C)CO)C[C@H]1C | inactive
C[C@H]1CCCCO[C@@H](CN(C)Cc2ccc3c(c2)OCO3)[C@@H](C)CN([C@@H](C)CO)C(=O)c2cc(NC(=O)CCC(F)(F)F)ccc2O1 | inactive
COc1ccc(NC(=O)N(C)C[C@H]2OCCCC[C@H](C)Oc3ccc(NC(=O)c4ccncc4)cc3C(=O)N([C@@H](C)CO)C[C@@H]2C)cc1 | inactive
O=C(Nc1cc(C(F)(F)F)cc(C(F)(F)F)c1)Nc1cnn(-c2ccc([N+](=O)[O-])cc2)c1C(F)(F)F | inactive
C[C@H]1CCCCO[C@@H](CN(C)C(=O)Nc2ccc3c(c2)OCO3)[C@@H](C)CN([C@@H](C)CO)C(=O)c2cc(NC(=O)CCC(F)(F)F)ccc2O1 | inactive
COc1ccc(S(=O)(=O)N[C@H]2CC[C@H](CCNC(=O)CN3CCOCC3)O[C@@H]2CO)cc1 | inactive
COc1cccc2c1C(=O)c1c(O)c3c(c(O)c1C2=O)CC(O)(C(C)=O)CC3OC1CC(N)C(O)C(C)O1.Cl (centres undefined) | inactive
Cc1noc(C)c1S(=O)(=O)N(C)C[C@@H]1Oc2ccc(NC(=O)Cn3cnnn3)cc2CC(=O)N([C@H](C)CO)C[C@@H]1C | inactive
Cc1cc(C2CCCCC2)n(O)c(=O)c1.NCCO | active
C/C=C\C1=C(C(=O)O)N2C(=O)[C@H](NC(=O)[C@@H](N)c3ccc(O)cc3)[C@@H]2SC1 | inactive
C[C@@H]1CCCCO[C@@H](CN(C)Cc2ccc(C(=O)Nc3ccccc3N)cc2)[C@@H](C)CN([C@H](C)CO)C(=O)c2cc(NS(=O)(=O)c3ccc(F)cc3)ccc2O1 | inactive
